Measurements taken from the supplement of paper PMC10849652.
About 7,900 targets were measured; listed, in parts, are those with a hit and a random draw of the rest. About 0.6% of all pairs of compound and target were hits.

Tests used:
Assay in all cases: log2 fold change, soluble protein after heating vs DMSO (PISA); higher = thermal stabilisation; K562 cells, 10 uM, 30 min; active = over 0.2 and 3.5 SD of the protein, either way, in both replicates (recomputed)
[1] = compound: CS(=O)(=O)c1ccc(-c2cnc(N)c(C(=O)Nc3ccccc3)n2)cc1
Outline: (§1)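 K562 cells at 2×10^6 cells/mL were given 10 μM compound for 30 min. Aliquots then went through 3 min of heating across 48°C-58°C, were pooled, and were extracted in PBS with 0.5% NP-40 at 4°C, and the supernatant after 21,000xg for 90 min was quantified by TMTpro 16plex LC-MS/MS with channel sums equalised. Thermal stability relative to control samples, from duplicates, is given as log2 fold change.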

[2] = compound: C[C@@H](Oc1cc(-c2cnn(C3CCNCC3)c2)cnc1N)c1c(Cl)ccc(F)c1Cl [crizotinib]
Outline: as §1

[3] = compound: C[C@@H]1COCCN1C2=NC(=NC(=C2)C3(CC3)S(=O)(=O)C)C4=C5C=CNC5=CC=C4
Outline: as §1

[4] = compound: C[C@H](C1=CC=C(C=C1)C(=O)NC2=C3C=CNC3=NC=C2)N
Outline: as §1

[5] = compound: C[C@H](Nc1ncnc2nc[nH]c12)c1cc2cccc(Cl)c2c(=O)n1-c1ccccc1 [duvelisib]
Outline: as §1

[6] = compound: Cc1cc(Nc2cc(N3CCN(C)CC3)nc(Sc3ccc(NC(=O)C4CC4)cc3)n2)n[nH]1 [tozasertib]
Outline: as §1

[7] = compound: Cc1cc(SCc2sc(-c3ccc(C(F)(F)F)cc3)nc2C)ccc1OCC(=O)O
Outline: as §1

[8] = compound: Cc1ccc(-n2nc(C(C)(C)C)cc2NC(=O)Nc2ccc(OCCN3CCOCC3)c3ccccc23)cc1 [doramapimod]
Outline: as §1

[9] = compound: Cc1ccc(NC(=O)c2ccc(CN3CC[C@H](N(C)C)C3)c(C(F)(F)F)c2)cc1Nc1nccc(-c2cncnc2)n1 [bafetinib]
Outline: as §1

[10] = compound: Cc1nc(Nc2ncc(C(=O)Nc3c(C)cccc3Cl)s2)cc(N2CCN(CCO)CC2)n1 [dasatinib]
Outline: as §1

[11] = compound: Cn1cc(-c2ccc3c(c2)CCN3C(=O)Cc2cccc(C(F)(F)F)c2)c2c(N)ncnc21
Outline: as §1

[12] = compound: Cn1cncc1[C@@](N)(c1ccc(Cl)cc1)c1ccc2c(c1)c(-c1cccc(Cl)c1)cc(=O)n2C [tipifarnib]
Outline: as §1

[13] = compound: Cc1cc(Nc2cc(CN3CCOCC3)c3nc(C)c(Cc4ccc(Cl)cc4F)n3n2)n[nH]1 [gandotinib]
Outline: as §1

[14] = compound: Cc1ccc(C(=O)N(CCCN)[C@@H](c2nc3cc(Cl)ccc3c(=O)n2Cc2ccccc2)C(C)C)cc1 [ispinesib]
Outline: as §1

[15] = compound: Cc1cccc(CC(=O)N2CCc3c2ccc(-c2cn(C)c4ncnc(N)c24)c3F)n1
Outline: as §1

[16] = compound: Cc1cn(-c2cc(NC(=O)c3ccc(C)c(Nc4nccc(-c5cccnc5)n4)c3)cc(C(F)(F)F)c2)cn1 [nilotinib]
Outline: as §1

[17] = compound: Cc1nc(Nc2n[nH]c3c2CN(C(=O)N[C@H](CN(C)C)c2ccccc2)C3(C)C)c2sccc2n1
Outline: as §1

[18] = compound: Cc1ncc(-c2ccnc(Nc3ccc(S(C)(=O)=O)cc3)n2)n1C(C)C
Outline: as §1

[19] = compound: Cn1cc(-c2ccc3nnc(C(F)(F)c4ccc5ncccc5c4)n3n2)cn1
Outline: as §1

[20] = compound: FC(F)(F)c1ccc(/C=C/c2nc(COc3ccc(CCCCn4ccnn4)cc3)co2)cc1 [mubritinib]
Outline: as §1

Measured: log2 fold change

FAM193B (UniProt Q96PV7)
Sequence of UniProt Q96PV7 (Q96PV7 whole entry, looked up): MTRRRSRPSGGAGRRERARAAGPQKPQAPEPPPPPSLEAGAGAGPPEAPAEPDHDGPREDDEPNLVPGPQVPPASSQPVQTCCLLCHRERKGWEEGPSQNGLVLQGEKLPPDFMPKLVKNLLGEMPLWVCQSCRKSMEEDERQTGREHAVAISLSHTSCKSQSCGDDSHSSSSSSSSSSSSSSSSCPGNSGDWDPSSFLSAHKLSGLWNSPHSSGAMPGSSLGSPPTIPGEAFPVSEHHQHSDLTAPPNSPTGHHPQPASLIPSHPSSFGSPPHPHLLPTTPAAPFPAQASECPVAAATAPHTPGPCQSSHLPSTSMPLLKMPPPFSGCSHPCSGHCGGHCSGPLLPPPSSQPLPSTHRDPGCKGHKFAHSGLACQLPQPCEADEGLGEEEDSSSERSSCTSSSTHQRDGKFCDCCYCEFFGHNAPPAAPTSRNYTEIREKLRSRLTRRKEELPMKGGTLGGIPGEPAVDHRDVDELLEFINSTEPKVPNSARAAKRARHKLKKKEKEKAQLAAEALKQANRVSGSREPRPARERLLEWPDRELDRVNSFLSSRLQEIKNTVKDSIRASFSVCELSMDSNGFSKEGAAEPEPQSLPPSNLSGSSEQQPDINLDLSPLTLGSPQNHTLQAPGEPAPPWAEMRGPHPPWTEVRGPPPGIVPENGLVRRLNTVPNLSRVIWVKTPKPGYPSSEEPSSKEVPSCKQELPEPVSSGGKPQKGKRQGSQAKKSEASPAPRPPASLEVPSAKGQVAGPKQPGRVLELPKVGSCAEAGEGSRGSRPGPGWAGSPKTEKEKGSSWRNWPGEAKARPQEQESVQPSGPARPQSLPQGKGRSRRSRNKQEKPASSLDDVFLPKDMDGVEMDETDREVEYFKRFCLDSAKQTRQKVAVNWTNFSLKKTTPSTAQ
inactive: [1] -0.065 | [2] -0.081 | [3] -0.097 | [4] 0.348 | [5] -0.18 | [6] 0.062 | [7] -0.189 | [8] -0.046 | [9] 0.19 | [10] -0.01 | [11] 0.171 | [12] -0.027

CYB561A3 isoform 2 (UniProt Q8NBI2)
inactive: [1] 0 | [2] -0.05 | [4] -0.073 | [5] 0.021 | [13] -0.103 | [6] -0.126 | [7] -0.014 | [8] 0.021 | [14] -0.139 | [9] 0.03 | [15] -0.223 | [16] 0.012 | [17] 0.065 | [10] 0.034 | [18] -0.029 | [11] 0.004 | [19] -0.044 | [12] -0.087 | [20] -0.015

DDX5 (UniProt P17844)
inactive: [1] 0.035 | [2] -0.16 | [3] 0.135 | [4] 0.125 | [5] 0.041 | [13] -0.016 | [6] 0.012 | [7] 0.165 | [8] -0.044 | [14] 0.052 | [9] 0.272 | [15] 0.018 | [16] 0.166 | [17] -0.092 | [10] -0.19 | [18] 0.076 | [11] 0.029 | [19] 0.046 | [12] -0.155 | [20] 0.326

DNAJC1 (UniProt Q96KC8)
Sequence of UniProt Q96KC8 (Q96KC8 whole entry, looked up): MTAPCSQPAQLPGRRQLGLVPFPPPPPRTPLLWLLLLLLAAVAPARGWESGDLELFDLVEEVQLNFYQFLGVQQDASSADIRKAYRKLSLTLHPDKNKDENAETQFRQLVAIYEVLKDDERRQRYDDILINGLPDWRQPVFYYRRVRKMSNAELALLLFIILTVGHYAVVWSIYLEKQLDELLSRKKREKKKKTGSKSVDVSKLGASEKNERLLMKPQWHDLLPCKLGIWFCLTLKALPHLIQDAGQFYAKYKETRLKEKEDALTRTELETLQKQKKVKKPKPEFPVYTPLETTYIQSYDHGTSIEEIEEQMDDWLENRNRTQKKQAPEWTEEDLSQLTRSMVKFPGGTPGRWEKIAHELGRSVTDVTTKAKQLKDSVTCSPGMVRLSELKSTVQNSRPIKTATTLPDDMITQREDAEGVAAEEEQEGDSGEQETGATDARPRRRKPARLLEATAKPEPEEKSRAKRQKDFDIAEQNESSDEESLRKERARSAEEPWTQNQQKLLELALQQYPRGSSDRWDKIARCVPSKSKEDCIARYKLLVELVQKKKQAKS
active: [14] -0.356
inactive: [1] -0.021 | [2] -0.148 | [3] 0.009 | [4] 0.023 | [5] 0.027 | [13] -0.094 | [6] -0.035 | [7] 0.009 | [8] 0.002 | [9] -0.185 | [15] -0.026 | [16] -0.035 | [17] 0.016 | [10] -0.064 | [18] 0.002 | [11] 0.028 | [19] 0.047 | [12] 0.039 | [20] 0.041

DAXX (UniProt Q9UER7)
Sequence of UniProt Q9UER7 (Q9UER7 whole entry, looked up): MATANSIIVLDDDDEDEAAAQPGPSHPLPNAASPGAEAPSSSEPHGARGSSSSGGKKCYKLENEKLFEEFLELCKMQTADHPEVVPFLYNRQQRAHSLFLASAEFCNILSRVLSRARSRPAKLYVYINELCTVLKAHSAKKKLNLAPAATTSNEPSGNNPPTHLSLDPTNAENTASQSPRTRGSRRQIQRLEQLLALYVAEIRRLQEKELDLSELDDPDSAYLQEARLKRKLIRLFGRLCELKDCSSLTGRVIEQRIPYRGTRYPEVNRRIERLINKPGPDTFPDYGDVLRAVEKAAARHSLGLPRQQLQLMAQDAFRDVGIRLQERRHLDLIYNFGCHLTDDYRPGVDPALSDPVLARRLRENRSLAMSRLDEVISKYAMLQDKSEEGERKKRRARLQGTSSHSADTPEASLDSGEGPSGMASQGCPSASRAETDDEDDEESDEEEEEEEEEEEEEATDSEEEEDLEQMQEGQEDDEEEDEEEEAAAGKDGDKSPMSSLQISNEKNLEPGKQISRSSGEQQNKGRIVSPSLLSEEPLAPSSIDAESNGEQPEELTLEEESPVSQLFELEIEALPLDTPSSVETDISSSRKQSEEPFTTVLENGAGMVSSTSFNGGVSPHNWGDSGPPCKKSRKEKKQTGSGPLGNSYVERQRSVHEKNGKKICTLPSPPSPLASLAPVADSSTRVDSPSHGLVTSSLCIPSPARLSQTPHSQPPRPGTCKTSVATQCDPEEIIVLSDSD
inactive: [1] 0.154 | [2] 0.098 | [4] 0.106 | [5] -0.001 | [13] 0.313 | [6] -0.167 | [7] 0.006 | [8] 0 | [14] -0.062 | [9] -0.119 | [15] -0.089 | [16] 0.055 | [17] -0.106 | [10] -0.034 | [18] 0 | [11] 0.061 | [19] -0.016 | [12] 0.034

EZH2 isoform 2 (UniProt Q15910)
inactive: [1] -0.012 | [2] -0.196 | [3] -0.039 | [4] 0.072 | [5] -0.112 | [6] -0.12 | [7] 0.279 | [8] 0.095 | [9] 0.146 | [10] -0.113 | [11] 0.055 | [12] -0.021 | [20] -0.097

EXOSC10 (UniProt Q01780)
Sequence of UniProt Q01780 (Q01780 whole entry, looked up): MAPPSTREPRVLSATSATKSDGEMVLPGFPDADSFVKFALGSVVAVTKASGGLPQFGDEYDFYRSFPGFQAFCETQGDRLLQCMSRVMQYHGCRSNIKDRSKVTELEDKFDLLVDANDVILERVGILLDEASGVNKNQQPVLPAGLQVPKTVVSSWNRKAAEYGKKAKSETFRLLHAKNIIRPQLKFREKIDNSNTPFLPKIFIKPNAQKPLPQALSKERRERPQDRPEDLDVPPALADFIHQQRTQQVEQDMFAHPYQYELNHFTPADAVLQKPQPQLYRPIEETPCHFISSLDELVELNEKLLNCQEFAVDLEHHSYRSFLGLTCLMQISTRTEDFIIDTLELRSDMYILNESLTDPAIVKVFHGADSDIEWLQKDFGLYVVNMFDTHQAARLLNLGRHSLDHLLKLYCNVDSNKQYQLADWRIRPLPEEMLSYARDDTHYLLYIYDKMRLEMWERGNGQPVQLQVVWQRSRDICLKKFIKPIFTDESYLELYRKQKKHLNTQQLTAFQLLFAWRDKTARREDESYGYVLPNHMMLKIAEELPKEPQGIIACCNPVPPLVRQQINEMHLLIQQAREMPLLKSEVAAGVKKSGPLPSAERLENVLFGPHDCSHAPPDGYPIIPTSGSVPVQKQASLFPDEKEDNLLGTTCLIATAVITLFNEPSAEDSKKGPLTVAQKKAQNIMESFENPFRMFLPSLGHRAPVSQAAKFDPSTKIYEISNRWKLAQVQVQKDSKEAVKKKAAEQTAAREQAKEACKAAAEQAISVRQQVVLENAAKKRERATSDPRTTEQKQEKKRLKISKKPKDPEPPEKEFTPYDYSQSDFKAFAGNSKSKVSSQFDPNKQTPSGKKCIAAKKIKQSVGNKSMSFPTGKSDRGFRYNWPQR
active: [9] -0.63
inactive: [1] 0.126 | [2] 0.043 | [3] 0.063 | [4] -0.015 | [5] 0.09 | [13] 0.527 | [6] -0.118 | [7] -0.138 | [8] 0.097 | [14] -0.441 | [15] 0 | [10] 0.017 | [11] 0.152 | [19] 0.251 | [12] 0.195 | [20] 0.046

DOCK8 (UniProt Q8NF50)
inactive: [1] 0.216 | [2] -0.011 | [3] -0.075 | [5] 0.038 | [13] 0.146 | [6] -0.119 | [7] -0.036 | [8] -0.004 | [14] -0.402 | [9] -0.076 | [15] -0.055 | [16] 0.069 | [17] -0.057 | [10] 0.052 | [18] -0.126 | [11] -0.14 | [19] -0.067 | [20] 0.021
active: [4] 0.67

DNAH10 (UniProt Q8IVF4)
inactive: [1] 0.124 | [2] 0.135 | [3] -0.003 | [4] -0.055 | [5] 0.077 | [13] -0.136 | [6] -0.146 | [7] -0.082 | [8] -0.003 | [9] 0.062 | [15] -0.052 | [16] -0.092 | [17] 0.037 | [10] 0.093 | [18] 0.043 | [11] 0.102 | [20] 0.154

DNAJB1 (UniProt P25685)
inactive: [1] -0.004 | [2] -0.004 | [3] 0.084 | [4] 0 | [5] 0.045 | [13] -0.041 | [6] -0.001 | [7] 0.059 | [8] -0.018 | [14] 0.019 | [9] -0.026 | [15] 0.013 | [16] -0.042 | [17] -0.058 | [10] -0.064 | [18] 0.026 | [11] 0.035 | [19] 0.02 | [12] -0.026 | [20] 0.01

EED, A0A5F9ZI63
inactive: [1] -0.074 | [2] 0.045 | [3] -0.047 | [4] 0.007 | [5] 0.014 | [13] 0.07 | [6] -0.016 | [7] -0.013 | [8] 0.028 | [14] 0.019 | [9] 0.019 | [15] -0.024 | [16] -0.027 | [17] 0.043 | [10] 0.015 | [18] -0.025 | [11] -0.076 | [19] -0.029 | [12] -0.014 | [20] -0.066

DDX11 (UniProt Q96FC9)
inactive: [1] 0.02 | [2] -0.01 | [3] -0.144 | [5] 0.05 | [6] -0.068 | [7] 0.015 | [8] 0.224 | [14] 0.012 | [9] -0.012 | [16] 0.098 | [17] 0.033 | [10] 0.061 | [18] 0.098 | [19] -0.132 | [12] 0.005 | [20] -0.015

DTYMK (UniProt P23919)
Sequence of UniProt P23919 (P23919 whole entry, looked up): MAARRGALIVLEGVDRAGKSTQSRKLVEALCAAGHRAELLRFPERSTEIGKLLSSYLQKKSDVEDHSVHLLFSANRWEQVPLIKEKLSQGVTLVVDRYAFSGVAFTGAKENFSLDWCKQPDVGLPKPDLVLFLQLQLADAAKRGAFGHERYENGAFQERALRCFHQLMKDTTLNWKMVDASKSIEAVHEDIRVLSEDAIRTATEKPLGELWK
inactive: [1] 0.046 | [2] -0.146 | [3] 0 | [4] -0.022 | [5] 0.094 | [13] -0.217 | [6] -0.109 | [7] -0.009 | [8] -0.025 | [14] 0.032 | [9] 0.044 | [15] 0.007 | [16] 0.042 | [17] 0.041 | [10] -0.151 | [18] -0.029 | [11] 0.045 | [19] 0.002 | [12] -0.019 | [20] 0.078

FAM177A1 isoform 2 (UniProt Q8N128)
Sequence of UniProt Q8N128 (Q8N128 whole entry, looked up): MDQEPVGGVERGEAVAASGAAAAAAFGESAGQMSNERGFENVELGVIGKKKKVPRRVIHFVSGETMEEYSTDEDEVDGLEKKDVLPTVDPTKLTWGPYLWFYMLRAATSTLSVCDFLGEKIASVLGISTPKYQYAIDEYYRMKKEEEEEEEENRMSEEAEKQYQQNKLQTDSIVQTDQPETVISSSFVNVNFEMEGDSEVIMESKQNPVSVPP
inactive: [1] 0.018 | [2] -0.109 | [3] 0.059 | [4] -0.063 | [5] 0.012 | [13] -0.102 | [6] -0.072 | [7] -0.027 | [8] -0.012 | [14] -0.082 | [9] -0.125 | [15] -0.007 | [16] -0.113 | [17] 0.005 | [10] -0.098 | [18] -0.044 | [11] 0.038 | [19] -0.005 | [12] -0.01 | [20] 0.004

EXOC6 (UniProt Q8TAG9)
Sequence of UniProt Q8TAG9 (Q8TAG9 whole entry, looked up): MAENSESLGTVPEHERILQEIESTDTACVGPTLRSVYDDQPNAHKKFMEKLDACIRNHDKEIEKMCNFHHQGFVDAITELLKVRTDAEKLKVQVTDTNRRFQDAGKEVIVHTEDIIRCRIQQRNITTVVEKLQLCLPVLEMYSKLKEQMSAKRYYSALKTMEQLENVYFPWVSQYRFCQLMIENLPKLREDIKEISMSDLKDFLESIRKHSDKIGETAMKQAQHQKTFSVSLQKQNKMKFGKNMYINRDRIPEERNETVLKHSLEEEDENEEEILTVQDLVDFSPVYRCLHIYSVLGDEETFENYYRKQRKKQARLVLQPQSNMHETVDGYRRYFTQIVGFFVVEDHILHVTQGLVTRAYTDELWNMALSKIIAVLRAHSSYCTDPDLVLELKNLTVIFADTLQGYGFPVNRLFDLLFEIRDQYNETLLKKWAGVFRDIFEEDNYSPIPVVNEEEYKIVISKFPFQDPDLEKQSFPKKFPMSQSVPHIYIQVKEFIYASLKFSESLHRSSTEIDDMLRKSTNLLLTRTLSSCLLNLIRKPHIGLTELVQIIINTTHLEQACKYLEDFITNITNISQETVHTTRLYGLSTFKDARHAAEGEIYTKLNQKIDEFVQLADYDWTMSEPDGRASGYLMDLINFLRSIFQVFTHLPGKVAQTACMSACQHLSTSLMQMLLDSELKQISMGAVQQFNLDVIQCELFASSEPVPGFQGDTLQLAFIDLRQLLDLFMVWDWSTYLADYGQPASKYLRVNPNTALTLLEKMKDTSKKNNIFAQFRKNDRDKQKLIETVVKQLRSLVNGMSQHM
inactive: [1] 0.001 | [2] -0.206 | [3] -0.038 | [4] 0.033 | [5] -0.095 | [13] -0.098 | [6] 0.037 | [7] 0.1 | [8] 0.02 | [9] -0.013 | [15] 0.036 | [16] -0.013 | [17] -0.196 | [10] -0.22 | [18] -0.013 | [11] 0.042 | [19] 0.028 | [12] -0.076 | [20] 0.07
active: [14] -0.363

FAM207A (UniProt Q9NSI2)
Sequence of UniProt Q9NSI2 (Q9NSI2 whole entry, looked up): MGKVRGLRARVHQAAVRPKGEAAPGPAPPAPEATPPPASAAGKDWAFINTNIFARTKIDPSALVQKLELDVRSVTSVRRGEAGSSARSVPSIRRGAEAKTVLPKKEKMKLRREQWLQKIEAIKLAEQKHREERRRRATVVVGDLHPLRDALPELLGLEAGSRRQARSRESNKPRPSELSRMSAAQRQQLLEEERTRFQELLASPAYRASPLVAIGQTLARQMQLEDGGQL
inactive: [1] 0.009 | [2] 0.075 | [3] 0.08 | [5] 0.128 | [13] -0.039 | [6] 0.053 | [7] -0.098 | [8] 0.101 | [14] -0.077 | [9] 0.002 | [15] 0.076 | [16] -0.071 | [17] -0.087 | [10] 0.006 | [18] -0.059 | [19] -0.127 | [12] 0.003 | [20] -0.238

EEF1A1 (UniProt P68104)
Sequence of UniProt P68104 (P68104 whole entry, looked up): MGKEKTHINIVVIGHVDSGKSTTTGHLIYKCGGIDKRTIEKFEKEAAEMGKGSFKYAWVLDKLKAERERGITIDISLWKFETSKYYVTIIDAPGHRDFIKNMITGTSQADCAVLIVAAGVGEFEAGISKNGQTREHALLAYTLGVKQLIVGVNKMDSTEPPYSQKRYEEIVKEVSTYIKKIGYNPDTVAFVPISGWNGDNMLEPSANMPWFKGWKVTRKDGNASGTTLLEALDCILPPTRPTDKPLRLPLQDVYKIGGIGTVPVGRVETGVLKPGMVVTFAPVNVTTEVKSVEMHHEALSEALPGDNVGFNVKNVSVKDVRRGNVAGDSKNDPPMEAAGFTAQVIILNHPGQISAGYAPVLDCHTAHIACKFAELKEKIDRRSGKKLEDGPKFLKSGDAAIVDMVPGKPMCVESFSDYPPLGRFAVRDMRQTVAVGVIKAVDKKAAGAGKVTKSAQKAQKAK
inactive: [1] 0.081 | [2] 0.001 | [3] -0.022 | [4] -0.474 | [5] -0.048 | [6] -0.139 | [7] -0.004 | [8] -0.062 | [14] 0.115 | [9] -0.114 | [16] 0.042 | [17] -0.113 | [10] -0.116 | [18] 0.001 | [11] 0.044 | [19] -0.063 | [12] -0.057 | [20] -0.033
